# In PubChem BioAssay (NCI):
# This is part of a sample that, as a whole, favours compounds with a hit. Of some 83,000 tested, about 20% had one in any assay.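 Values shown are percent growth following 48 h exposure of cells in 96-well plates to a single concentration of compound; below 10 was considered active.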 A number with no mark means an inactive call. Activity calls are given as the source filed them.
# Key:
# Test in all cases: NCI-60 one-dose screen, 48 h (100 = growth as untreated, 0 = no growth, -100 = all killed)
# Conditions in all cases: 10 µM
# K-562 leukemia = tested on: K-562 leukemia
# MALME-3M melanoma = tested on: MALME-3M melanoma
# MDA-MB-231 breast = tested on: MDA-MB-231 breast
# RXF 393 renal = tested on: RXF 393 renal
# SF-268 CNS = tested on: SF-268 CNS
# SF-295 CNS = tested on: SF-295 CNS
# SF-539 CNS = tested on: SF-539 CNS
# UACC-257 melanoma = tested on: UACC-257 melanoma
# M14 melanoma = tested on: M14 melanoma
# HCT-15 colon = tested on: HCT-15 colon
# HT29 colon = tested on: HT29 colon
# SNB-75 CNS = tested on: SNB-75 CNS
# SNB-19 CNS = tested on: SNB-19 CNS
# U251 CNS = tested on: U251 CNS
# PC-3 prostate = tested on: PC-3 prostate
# SK-MEL-5 melanoma = tested on: SK-MEL-5 melanoma
# UACC-62 melanoma = tested on: UACC-62 melanoma
# LOX IMVI melanoma = tested on: LOX IMVI melanoma
# SK-MEL-28 melanoma = tested on: SK-MEL-28 melanoma
Structure (SMILES),growth (K-562 leukemia),growth (MALME-3M melanoma),growth (MDA-MB-231 breast),growth (RXF 393 renal),growth (SF-268 CNS),growth (SF-295 CNS),growth (SF-539 CNS),growth (UACC-257 melanoma),growth (M14 melanoma),growth (HCT-15 colon),growth (HT29 colon),growth (SNB-75 CNS),growth (SNB-19 CNS),growth (U251 CNS),growth (PC-3 prostate),growth (SK-MEL-5 melanoma),growth (UACC-62 melanoma),growth (LOX IMVI melanoma),growth (SK-MEL-28 melanoma)
CCCCCCCCCCCCCCCC(=O)OC1[C@@H](OC(=O)CCCCCCCCCCCCCCC)[C@@H](C(=O)N[C@@H](CCCCN)C(=O)OC)O[C@H]1n1cnc2c(=O)[nH]c(NC(=O)C(C)C)nc21 (stereo not given in full),82.9%,98.5%,118%,105%,97.1%,108%,103%,90.1%,93.7%,96.6%,98.2%,94.1%,93.5%,90.2%,103%,101%,111%,93.5%,113%
Nc1ncnc2[nH]c(=O)[nH]c12,46.5%,104%,91.4%,22.1%,89%,85.1%,87%,103%,94.6%,96.3%,105%,84.6%,97.5%,97.8%,201%,100%,92.3%,95.2%,107%
CCCCCCN1CCN(Cc2ccc(N(CC)CC)cc2)C(=O)C1=O,11.7%,10.1%,44.4%,7.71% (active),42.5%,11.8%,-1.86% (active),33.7%,9.15% (active),41.5%,2.25% (active),14%,74.4%,17.1%,13.5%,21.4%,45%,45.2%,49.9%
O=S(=O)(NCCCNc1nccc(-c2c(-c3ccc(F)cc3)nc3sccn23)n1)c1ccc(F)cc1,13.5%,48.5%,73.3%,57.9%,45.4%,25.4%,78.1%,57.2%,44.4%,38.4%,3.28% (active),40.7%,93.2%,35.9%,32.3%,31.6%,18.5%,28.3%,67.3%
C/C(N)=C(\C#N)C(=O)c1ccccc1,109%,90.5%,121%,97.5%,110%,94.1%,103%,88%,110%,98.2%,105%,93.1%,107%,98.2%,98.2%,99.5%,109%,99.8%,108%
CN(Cc1ccccc1)Cc1ccc([N+](=O)[O-])cc1I,91.7%,84%,101%,88.2%,98%,104%,100%,103%,102%,92.2%,93.8%,94.7%,91.6%,89.4%,90.5%,93.5%,94.2%,102%,97.1%
CC1(C)N=C(N)N=C(N)N1c1ccc(CCc2ccccc2)c(Cl)c1,11.2%,43.3%,39.7%,44%,21.1%,17.7%,21.8%,3.1% (active),20.5%,39.7%,1.41% (active),35.8%,31.6%,13.2%,18.7%,0.745% (active),23%,12.6%,30.3%
O=C(Nc1ccccc1)Nc1cccc(-n2cc(-c3ccncc3)c(-c3ccc(O)c(Cl)c3)n2)c1,24.4%,20.2%,15.6%,47%,71.7%,-21.7% (active),0.346% (active),10.3%,31.8%,24.7%,64.7%,48.3%,77.2%,-9.56% (active),31.3%,42.8%,43.8%,47.7%,43.6%
COc1ccc(-c2nn(-c3cccc(NC(=O)Nc4ccccc4)c3)cc2-c2ccncc2)cc1Cl,10.4%,17.9%,-9.47% (active),-59.3% (active),27.9%,-7.17% (active),-59.1% (active),-32.9% (active),9.94% (active),16.6%,-69.6% (active),27.5%,83.5%,-35.8% (active),8.81% (active),42.1%,46.4%,29%,11.3%
O=C(Nc1nc2ccccc2s1)Nc1ccc([N+](=O)[O-])cc1Cl,58.8%,96.4%,40.1%,-17.7% (active),3.97% (active),67.8%,-48.5% (active),-10.6% (active),79.7%,87.2%,55.8%,16.8%,111%,32.6%,52%,98.5%,67.1%,12.7%,68.5%
CN(C)c1ccc(/C=C/C=N/NC(=O)c2cc(O)c(O)c(O)c2)cc1,27.1%,88.9%,85.4%,99.4%,94.6%,103%,89.8%,92.8%,96.9%,94.2%,111%,81.3%,79.9%,59.7%,85.8%,92.9%,107%,91.4%,108%
COc1ccc(C2=NN(C(=O)c3ccc(S(C)(=O)=O)cc3)C(c3ccc(OC)c(OC)c3)C2)c(OC)c1 (stereo not given),77.2%,113%,95.2%,105%,89%,98.7%,102%,92.2%,103%,99.4%,103%,94%,99.1%,106%,90.9%,90%,95.2%,103%,112%
S=C1SCC(c2ccccc2)S1 (stereo not given),106%,118%,107%,105%,111%,117%,95.7%,89.6%,113%,100%,103%,92.2%,97.8%,95.5%,99.7%,103%,100%,103%,103%
COc1ccc(-c2nn(-c3cccc(NC(=O)c4ccc5c(c4)OCCO5)c3)cc2-c2ccncc2)cc1Cl,18.4%,4.38% (active),27.2%,0.93% (active),34.8%,-26% (active),-20.7% (active),34.9%,13.5%,32.8%,0.486% (active),2.6% (active),70.8%,-9.64% (active),10.4%,20%,34.1%,29.9%,38.3%
CN(C)CCN1C(=O)c2cccc3c(-c4ccc5ncn(C6CCCCC6)c5c4)ccc(c23)C1=O,6.76% (active),30.8%,33.6%,26.3%,35.8%,23.1%,31.9%,23.1%,30.2%,12.5%,7.45% (active),40.1%,23.3%,12.6%,22%,21.4%,24.6%,13.8%,47.2%
